Compounds without any hit were thinned out: in the full panel of roughly 79,000, 15% have a hit. The source made the active and inactive calls. No stated cut-off is given here; in the data, active means growth inhibition above about 70%; inactive means the rest. Where a SMILES comes first, the peptide text is derived from it.
How the values were obtained:
[1] = NCI Yeast Anticancer Drug Screen. Data for the rad50 strain (AID 155);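 further: 0% = growth of vehicle-only cultures of the same strain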; conditions: S. cerevisiae rad50 strain growth inhibition; at 50.0 µM; stronger effect = higher value
Procedure, shortened: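 Yeast carrying a defined DNA repair defect were exposed to test compounds, and growth was compared with vehicle-treated controls to give percent inhibition.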

[2] = NCI Yeast Anticancer Drug Screen. Data for the mec2-1 strain (AID 157); conditions: S. cerevisiae mec2-1 strain, at 50.0 µM, stronger effect = higher value
Procedure, shortened: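 Using mec2-1 yeast: add compound, measure growth, express inhibition versus vehicle-treated cultures.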

[3] = NCI Yeast Anticancer Drug Screen. Data for the sgs1 mgt1 strain (AID 161);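 further: 0% = growth of cultures given vehicle only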; conditions: S. cerevisiae sgs1 mgt1 strain, at 50.0 µM, stronger effect = higher value
Procedure, shortened: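 Yeast cells carrying a defined DNA-repair defect were exposed to test compounds. Growth inhibition was measured relative to vehicle-treated controls.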

[4] = NCI Yeast Anticancer Drug Screen. Data for the cln2 rad14 strain (AID 165);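 further: 0% = growth equal to vehicle treated cultures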; conditions: S. cerevisiae cln2 rad14 strain, at 50.0 µM, stronger effect = higher value
Procedure, shortened: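 Yeast strain cln2 rad14, bearing defects in cell cycle control and DNA repair, serves as the test system; values reflect growth inhibition compared with vehicle.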

[5] = NCI Yeast Anticancer Drug Screen. Data for the bub3 strain (AID 167); conditions: S. cerevisiae bub3 mutant strain, at 50.0 µM, stronger effect = higher value
Procedure, shortened: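 Compounds were applied to a genetically altered yeast strain carrying a cell-cycle control defect. Growth inhibition was scored against vehicle-treated controls.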

[6] = NCI Yeast Anticancer Drug Screen. Data for the mlh1 rad18 strain (AID 175); conditions: S. cerevisiae mlh1 rad18 strain growth inhibition; at 50.0 µM; stronger effect = higher value
Procedure, shortened: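 Steps: expose repair-defective yeast to compound; measure growth; express inhibition against vehicle-treated controls.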

Measured: growth inhibition

CC(C)=CCC1=C(O)[C@@](O)(CC=C(C)C)C(=O)C(C(=O)CC(C)C)=C1O
inactive: [1] 28.2% | [2] 7.95% | [3] 31.7% | [4] 26.4% | [5] 35.2% | [6] 29.6%

CCn1c2ccc(N=C=O)cc2c2c3[nH]c(=O)c4cccn4c3ccc21
inactive: [1] -30.9% | [2] 10.2% | [3] -9.4% | [4] 0.55% | [5] -1.8% | [6] 1.25%

O=C(OCCN1CCCCC1)C(c1ccccc1)C1(O)CCSCC1 (stereo not drawn)
inactive: [1] 9.6% | [2] 22.9% | [3] 32.6% | [4] 25.9% | [5] 17.9% | [6] 5.15%

Cc1ccc(C(=N)c2ccccc2Cc2ccccc2)cc1C
inactive: [1] -11.7% | [2] -2.45% | [3] -15.1% | [4] -12.2% | [5] 7.9% | [6] -27.9%

ONc1ncnc2nc[nH]c12
inactive: [1] -8.65% | [2] 5.4% | [3] 3.8% | [4] -1.65% | [5] -2.45% | [6] -11.3%

NC(=O)CSCC(=O)O
inactive: [1] -5.9% | [2] -6.2% | [3] 14.5% | [4] -0.15% | [5] -23.2% | [6] -14.1%

CC(=O)c1c(-c2ccc(Cl)cc2)c(-c2ccc(Cl)cc2)nn(CCNC(C)C)c1=O
active: [1] 96.7% | [2] 98.4% | [3] 95.8% | [4] 88.9% | [5] 80.5% | [6] 95%

CCCCn1cnc2c(SSc3ncnc4c3ncn4CCCC)ncnc21
inactive: [1] -11.6% | [2] -11.3% | [3] 5.1% | [4] 12% | [5] 22.4%
active: [6] 75.7%

CCCOC(=O)C(O)Cc1ccccc1 (stereo not drawn)
inactive: [1] -26.9% | [2] 18.2% | [3] 5.95% | [4] -0.35% | [5] -11.1% | [6] -34.3%

O=C1C(=Cc2cccc(O)c2)N=C(c2ccccc2)N1n1c(-c2ccccc2)nc2ccccc2c1=O
inactive: [1] -14.3% | [2] 5.15% | [3] 25.8% | [4] 14.7% | [5] -1.75% | [6] 11.9%

OC1CCCCC1C1CCCCC1 (stereo not drawn)
inactive: [1] 28.9% | [2] 4.45% | [3] 15.2% | [4] 22.3% | [5] -4.4% | [6] 26.7%

COc1ccc2cc(C(=O)O)ccc2c1OC
inactive: [1] 1.05% | [2] 1.7% | [3] 27% | [4] 25.1% | [5] -6.3% | [6] -3.85%

CCCCCCCCCCCCCCCCCCN(C)CC(COC)OP(=O)([O-])OCC[N+](C)(C)C (stereo not drawn)
inactive: [1] 22.6% | [2] 14.3% | [3] 15.1% | [4] -3.45% | [5] 0.25% | [6] 24.9%

COc1ccc2c(=O)c(S)coc2c1
inactive: [1] 35.8% | [2] 36.5% | [3] 22.3% | [4] 9% | [5] -1.15% | [6] 41%

CCNC(=O)N(Cc1ccccc1)Cc1ccccc1
inactive: [1] 7.55% | [2] 8.65% | [3] 6.05% | [4] 13.3% | [5] 23.5% | [6] -20.6%

O=C(Oc1c(Cl)cc([N+](=O)[O-])cc1[N+](=O)[O-])Sc1ccccc1
active: [1] 99.4% | [2] 99.7% | [3] 99.5% | [4] 99.2% | [5] 99.5% | [6] 99.5%

COc1ccc2nc3ccccc3c(NCCCN(C)C)c2c1[N+](=O)[O-]
inactive: [1] -8.1% | [2] -19.6% | [3] 12.9% | [4] -22.2% | [5] -13.3% | [6] -4.7%

COc1ccccc1N1C(=O)C2C3c4ccccc4C(OC(C)=O)(c4ccccc43)C2C1=O (stereo not drawn)
inactive: [1] -19.8% | [2] -13.6% | [3] 4.25% | [4] 3.4% | [5] -14.8% | [6] 12.9%

CC(C)(C)CC(C)(C)c1c(O)cc(O)cc1Cl
active: [1] 99% | [2] 99.3% | [3] 94.8% | [4] 99% | [5] 99.2% | [6] 99.2%

NCC(=O)NCC(=O)NCC(=O)NCC(=O)NCC(=O)NCC(=O)O
inactive: [1] 26.1% | [2] 16.4% | [3] 0.4% | [4] -38.6% | [5] -3.5% | [6] -3.65%

CCOC(=O)/C(=C/c1cccc2ccccc12)P(=O)(OCC)OCC
inactive: [1] 36.6% | [2] 50.9% | [3] 51.7% | [4] 29.4% | [5] 37.1% | [6] 52.4%

CCN(CC)CCNC(=O)c1ccc(C)c(OCc2ccccc2)c1[N+](=O)[O-]
inactive: [1] -9.4% | [2] -9.25% | [3] 26.6% | [4] -26.8% | [5] 34.8% | [6] -19.6%

CCOC(=O)CC1(c2ccccc2)OC(=O)c2ccccc21 (stereo not drawn)
inactive: [1] 9.05% | [2] 13.2% | [3] 8.65% | [4] 4.75% | [5] 16.9% | [6] -11.2%

NC(=O)c1nnc2c(F)cccc2c1N
inactive: [1] -39.2% | [2] -29.4% | [3] -15.3% | [4] -0.8% | [5] -27.2% | [6] -24.6%

O=S(=O)([O-])Sn1c(-c2ccccc2)c[n+]2ccccc12
inactive: [1] 11.8% | [2] 5.55% | [3] 13.9% | [4] 14.2% | [5] 12.1% | [6] 10.8%

O=C(C#Cc1ccccc1)[O][Sn]([c]1ccccc1)([c]1ccccc1)[c]1ccccc1
active: [1] 99% | [2] 99.2% | [3] 99.4% | [4] 99.2% | [5] 99.1% | [6] 99.2%

COc1cc(OC)c(/C=C2\N=C(C)N(Nc3nnc(NN4C(=O)/C(=C/c5c(OC)cc(OC)cc5OC)N=C4C)c4ccccc34)C2=O)c(OC)c1
inactive: [1] -0.15% | [2] -2.25% | [3] -12.8% | [4] -2.5% | [5] -2.7% | [6] 8.15%

NC1C2C3C=CC(C3)C12 (stereo not drawn)
inactive: [1] 12.5% | [2] -3.85% | [3] -5.75% | [4] -28.9% | [5] -5.2% | [6] 8.95%

COc1ccc2nc(NC(=O)C(=O)C(C#N)c3ccc(Cl)c(Cl)c3)sc2c1 (stereo not drawn)
inactive: [1] 36.2% | [2] 5.4% | [3] 19.1% | [4] 33.9% | [5] -2.2% | [6] 36.4%

CCOC(=O)C1(N)CC1
inactive: [1] 4.65% | [2] 7.1% | [3] 2.8% | [4] -10% | [5] -11.4% | [6] 17.2%

O=C1/C(=C2\CCc3ccccc32)Cc2ccccc21
inactive: [1] 14.1% | [2] 5.65% | [3] -4.2% | [4] -1.7% | [5] 34.6% | [6] 8.15%

O=C(O)CC(=O)C(C(=O)O)C(CCc1ccccc1)C(C(=O)O)C(=O)CC(=O)O (stereo not drawn)
inactive: [1] -21.2% | [2] -13.6% | [3] -19.7% | [4] 10.2% | [5] -2.75% | [6] -11.4%

C[Si](C)(C)N1CCCC1
inactive: [1] -22.1% | [2] -26.9% | [3] -16.8% | [4] 12.4% | [5] 3.5% | [6] -6.85%

N#CCCOCC(OCCC#N)C(OCCC#N)C(OCCC#N)C(COCCC#N)OCCC#N (stereo not drawn)
inactive: [1] -9.85% | [2] -14.6% | [3] -13.2% | [4] 6.15% | [5] 6.8% | [6] -13.2%

O=C(CCc1cc(O)ccc1O)OCCc1ccccc1
active: [2] 71.2% | [3] 91.6% | [4] 85.3% | [5] 88.4% | [6] 91.5%
inactive: [1] 30.9%

O=C(O)c1n[nH]c2ccccc12
inactive: [1] 8.5% | [2] -14.1% | [3] 3.75% | [4] 5.6% | [5] -5.7% | [6] -9.85%

CCC(C)C(N)C(=O)N1CCCC1C(=O)O (stereo not drawn) (H-Ile-Pro-OH; configuration not given here)
inactive: [1] -23.1% | [2] -4.65% | [3] -1.15% | [4] -25.9% | [5] -2.45% | [6] -3.15%

CC(=O)Nc1cccc(Cl)c1
inactive: [1] -2.25% | [2] -24.5% | [3] -0.2% | [4] -4.8% | [5] -1.45% | [6] 6.5%
